Screening results from PubChem.
HT1080-NT tox – qHTS for induction of synthetic lethality in tumor cells producing 2HG: qHTS for the HT-1080-NT fibrosarcoma cell line; Potency, µM (doses to about 46.1 µM), without a hit: top-dose activity, negative = less viability, most hits filed as cytotoxic; hit rate 1.6% among 360,000; AID 686970, 2013; HT-1080-NT fibrosarcoma viability, CellTiter-Glo ATP luminescence, 48 h;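 also: NT is the 2HG producing partner of a matched IDH1 knockdown line; potency is read from the fitted curve at half-maximal effect; 0% = DMSO-treated cells and -100% = media-only wells without cells; nearly all actives have a fitted effect of over 55% in size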
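Toxicity toward the 2HG-producing NT line was scored as %Activity, normalised to DMSO and no-cell wells, from CellTiter-Glo luminescence after 48 hours' treatment.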
IL-1B inflam inh – qHTS for Inhibitors of Inflammasome Signaling: IL-1-beta AlphaLISA Primary Screen; THP-1 LPS/ATP IL-1B secretion, AlphaLISA, 16 h; stronger effect = lower value; activity change, % at 57.5 µM; hit rate 4.7% among 360,000; in the data active = activity change below about -50%; inconclusive = mostly about -30% to -49%
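THP-1 cells pretreated 1 hr with compounds (up to 57.5 uM final), then stimulated with LPS (250 ng/mL final) plus ATP (1.25 mM final); secreted IL-1B measured by AlphaLISA after 16 hr, decreased signal indicating inhibition.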
HT1080 IDH1KD tx – qHTS for induction of synthetic lethality in tumor cells producing 2HG: qHTS for the HT-1080-IDH1KD cell line; HT-1080 IDH1 knockdown viability, ATP luminescence, 48 h; Potency, µM (doses to about 46.1 µM), for inactives: top-dose activity, negative = toxicity, hits mostly cytotoxic; hit rate 2% among 360,000;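 also: potency is read from the fitted curve at half-maximal effect; 0% = DMSO wells and -100% = cell-free medium wells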
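Using the IDH1-knockdown HT-1080 line run in the same batch and compound series as the NT line, viability after 48 h at 37 °C was determined by CellTiter-Glo luminescence and expressed as % activity.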
TDP1 cell CPT – qHTS for Inhibitors of human tyrosyl-DNA phosphodiesterase 1 (TDP1): qHTS in cells in presence of CPT. chicken DT40 Tdp1-/-;hTDP1 cells + 20 nM CPT, ATP luminescence, 48 h. Potency, µM (top dose mostly 46.2 µM), for the others: top-dose activity change, negative = growth inhibition, actives largely listed as inhibitors. hit rate 12% among 420,000. AID 686979, 2013; also: potency is read from the fitted curve at half-maximal effect; nearly all actives have a fitted effect of over 55% in size
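Chicken DT40 Tdp1-/- cells stably complemented with human TDP1 were seeded at 400 cells/well in medium containing 20 nM camptothecin, exposed to pin-transferred compounds, and grown at 37 °C for at least 48 hr. Viability was read as ATP luminescence.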
TDP1 cell noCPT – qHTS for Inhibitors of human tyrosyl-DNA phosphodiesterase 1 (TDP1): qHTS in cells in absence of CPT. hit rate 15% among 420,000. DT40 Tdp1-/- hTDP1 cells, no CPT, ATP luminescence, 48 h. Potency, µM (highest dose often 46.2 µM), for inactives: at the highest dose activity change, negative = growth inhibition, most hits filed as inhibitors. AID 686978, 2013; also: potency is read from the fitted curve at half-maximal effect; nearly all actives have a fitted effect of over 55% in size
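Luminescent ATP content (CellTiter-Glo) served as the growth readout. Knockout chicken DT40 cells expressing human TDP1 were exposed to compounds without camptothecin for a minimum 48 hr at 37 °C.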
The depositor's hits bear a star; ? = inconclusive; · = no result given; [ ] = dose if it differs, or a comment. Rows were chosen to be rich in hits. Some 19% of all compounds tested hit in one or more screens of this group. Unless noted, calls follow the shape of the dose curve; as a rule, active = well fitted curve in the direction sought with a large enough effect; inconclusive = small, poorly fitted or top-dose-only effect, or another doubt; inactive = no such curve, though single readings can be large; an effect the other way counts as inactive or inconclusive. Unless noted, % is scaled to controls: 0 for no effect and ±100 for the full control effect.

SMILES	HT1080-NT tox	IL-1B inflam inh	HT1080 IDH1KD tx	TDP1 cell CPT	TDP1 cell noCPT
CN1CCc2c(n(CC(O)CN3C(=O)c4ccccc4S3(=O)=O)c3ccccc23)C1=O (configuration not stated)	4%	-19	5%[9.24 µM]	5%	-9%
COc1ccccc1NC(C)C(=O)Nc1ccc(C(C)=O)cc1 (configuration not stated)	5%	2	-4%	?	21µM*
NC(=O)CSC1=N/C(=C\c2ccco2)C(=O)N1c1ccc(OC(F)F)cc1	1%	-9	2%	?	13µM*
CC(C)C(C)NC(=O)COC(=O)c1cccc(C(=O)OCC(=O)NC(C)C(C)C)n1 (configuration not stated)	6%	45	3%	-5%	-14%
CC(NC(=O)N1CCOCC1)c1ccccc1 (configuration not stated)	6%	28	2%	26%	13%
COc1ccc(S(C)(=O)=O)cc1S(C)(=O)=O	-5%	26	25%	6%	-1%
CCCCNCc1nc2ccccc2c(=O)[nH]1	-5%	-52*	2%	-16%	-28%
C=CCC[C@H](Cc1ccc(F)cc1)C(=O)OC[C@@H](NC(=O)[C@H](CC=C)CC(=O)NCCO)c1ccccc1	0%	-13	12%	21µM*	?
CCc1ccc(C2=C(C)C(N3CCC(C(=O)NCCc4ccco4)CC3)=NS2(=O)=O)cc1	·	·	·	?	18µM*
CC(=O)Nc1cccc(/C(C)=N/NC(=S)NC(C)C)c1	?	-27	-11%	3.7µM*	4.6µM*
CC(C)(C)c1ccc(NC(=O)COC(=O)C2CCCC2)cc1	4%	6	0%	7%	-1%
Cc1nnc2sc(SCc3ccccc3Cl)nn2c1=O	21%	-3	19%	5%	5%
FC(F)(F)c1cnc(N2CCSCC2)c(Cl)c1	21%	-5	12%	0%	-21%
O=C(COC(=O)COc1ccccc1)NCc1ccc2c(c1)OCO2	0%	19	-2%	-9%	-17%
Cc1ccc(Cn2c(/C=C/c3ccco3)nc3ccccc32)cc1	-1%	-105*	?	?	15µM*
Cc1ccc(CC(=O)O/N=C(\N)Cc2ccc([N+](=O)[O-])cc2)cc1	3%	-10	17%	7%	-27%
COc1ccc(/C=N/NC(=O)c2ccc(OC)c(OC)c2)cc1COc1c(F)c(F)c(F)c(F)c1F	-3%	32	?	16µM*	?
COc1ccc(S(=O)(=O)NCc2ccccn2)cc1NC(=O)c1ccc(Cl)cc1	?	-14	?	?	16µM*
O=C(CSc1nc2[nH]ncc2c(=O)[nH]1)N1CCCCC1	-9%	6	0%	1%	-8%
COc1ccc(-n2ncc(C(=O)Nc3ccc(C)cc3Cl)c2C2CCN(C(=O)OC(C)(C)C)CC2)cc1	·	·	·	16µM*	16µM*
N#Cc1ccccc1OCC(=O)Nc1cccc(S(=O)(=O)N2CCCC2)c1	-4%	-3	6%	16µM*	?
COc1ccc(-c2cc(C)no2)cc1S(=O)(=O)NCCCN(C)Cc1ccccc1	-23%	-22	-18%	?	?
CCCCN(C)C(=O)Cn1cnc2sc(C)c(S(=O)(=O)N3CCN(c4ccccc4OC)CC3)c2c1=O	18%	11	16%	23µM*	23µM*
CCOC(=O)CNC(=O)CSc1nnc(Cn2c(=O)sc3ccccc32)n1-c1ccccc1C	3%	-94*	-29%	?	?
